Test results: PubChem BioAssay
Unmarked numbers belong to inactive results. Some of the results follow. Activity calls are given as the source filed them.

Assays:
[1] = target: Inward rectifier potassium channel 2 (Mus musculus) (UniProt P35561); assay: mouse Kir2.1 channel blockers, retest, confirmation, cell-based, FluxOR thallium flux, duplicate (AID 2032;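 active means Primary-screen hit whose thallium flux fell at least 3 control SD below untreated wells in both duplicates, with normal baseline fluorescence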); details: Kir2.1-expressing cells, FluxOR thallium flux fluorescence, at 10 µM; hits give low values
[2] = nonspecific thallium flux effects in parental HEK293 cells, confirmation, counter-screen for Kir2.1 inhibitor project, cell-based, FluxOR thallium flux, duplicate, single concentration (AID 2105); details: FluxOR thallium flux fluorescence, at 10 µM; 0% = unstimulated blank wells;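 on FluxOR signal as % of negative control (100 = no effect): percent is based on the flux ratio of peak minus minimum fluorescence over baseline F0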
[3] = nonspecific thallium flux increase in parental CHO-K1, confirmation, counter-screen for KCNQ2 potentiator project, cell-based, FluxOR thallium flux, duplicate (AID 2282;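 active means signal rise of at least 3 SD above the untreated control mean, in both duplicate wells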;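 further: counter screen of KCNQ2 potentiator hits so any rise reflects channel-independent effects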); details: parental CHO-K1 cells, FluxOR thallium flux fluorescence; at 10 µM; hits give high values; zero = vehicle mean+3SD, 100% = vehicle-minus-blank window
[4] = target: Potassium voltage-gated channel subfamily KQT member 1 (Homo sapiens) (UniProt P51787); assay: human KCNQ1 channel potentiation off-target, confirmation, selectivity assay for KCNQ2 potentiator project, cell-based, CHO, FluxOR thallium flux (AID 2283;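 active means fluorescence ratio rise of at least 3 SD of vehicle wells above their mean, in both replicate wells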;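 further: 0% = vehicle mean plus 3 SD and 100% = vehicle minus unstimulated blank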); details: CHO KCNQ1 stable, FluxOR thallium flux fluorescence; at 10 µM; hits give high values; beyond 3SD, as % of vehicle-control signal
[5] = target: Potassium voltage-gated channel subfamily KQT member 2 (Rattus norvegicus) (UniProt O88943); assay: rat KCNQ2 channel potentiators, confirmation, cell-based, CHO, FluxOR thallium flux, duplicate (AID 2287;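 active means fluorescence ratio rising 3 SD or more over the vehicle control mean in both replicates, plus primary screen hit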;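 further: peak minus minimum thallium fluorescence divided by baseline after K/Tl stimulus; 0% = vehicle mean plus 3 SD and 100% = vehicle minus unstimulated blank difference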); details: CHO-KCNQ2 cells, FluxOR thallium flux fluorescence; at 10 µM; hits give high values
[6] = target: Inward rectifier potassium channel 2 (Mus musculus) (UniProt P35561); assay: PubChem AID 2345; details: HEK293 Kir2.1, FluxOR thallium flux fluorescence; at 10 µM; hits give high values;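 further: 0% = vehicle mean plus 3 SD and 100% = vehicle minus no-stimulus blank window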
[7] = target: Potassium voltage-gated channel subfamily KQT member 2 (Rattus norvegicus) (UniProt O88943); assay: potentiators of retigabine-insensitive KCNQ2 W236L, mechanism study for KCNQ2 potentiator project, cell-based, rat KCNQ2 W236L, CHO, automated patch clamp (AID 2558;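 active means current increase at least 3 SD of the untreated controls above them in both duplicate recordings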); details: at 25 µM; outcome: automated patch clamp current
[8] = thallium flux activation in parental CHO cells, counter-screen for KCNQ1 potentiator project (AID 493006;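 active means duplicate-averaged activation above buffer control mean plus 5 SD of those controls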;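 on activation: fluorescence ratio of max minus min over baseline after K+ and Tl+ depolarization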); details: parental CHO-K1 cells, FluxOR thallium flux, at 10 µM; hits give high values
[9] = target: Potassium voltage-gated channel subfamily KQT member 1 (Homo sapiens) (UniProt P51787); assay: KCNQ1 potassium channel potentiators, confirmation, FluxOR thallium flux, CHO cells, duplicates (AID 493007;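 active means potentiation averaged over duplicate wells exceeding buffer-only control mean by more than 3 SD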;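 on outcome: cells depolarized by a potassium plus thallium sulfate stimulus after compound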;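 on potentiation: 0% = buffer-only wells and 100% = R-L3 activator control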); details: KCNQ1 cell line, FluxOR thallium flux fluorescence, at 10 µM; hits give high values, % of reference activator effect, buffer zero
[10] = target: Potassium voltage-gated channel subfamily KQT member 2 (Rattus norvegicus) (UniProt O88943); assay: rat KCNQ2 channel potentiation, selectivity assay for KCNQ1 potentiator project, KCNQ2-CHO-K1 cells (AID 493009;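 active means mean duplicate potentiation above the buffer control mean plus 5 SD of buffer wells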;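 further: assay conditions were tuned for KCNQ1 rather than KCNQ2 modulators; signal is max minus min fluorescence divided by baseline after thallium stimulus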); details: FluxOR thallium flux fluorescence, at 10 µM; hits give high values, scaled: buffer 0, activator control 100
[11] = target: Potassium voltage-gated channel subfamily KQT member 1 (Homo sapiens) (UniProt P51787); assay: KCNQ1 channel current potentiators, confirmation, orthogonal assay for KCNQ1 potentiator project, IonWorks patch clamp, KCNQ1-CHO cells (AID 493184;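 active means current rise at least 3 SD above the untreated control mean in each of two repeat wells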;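 on current potentiation: percent change of the same well's current before compound addition so 0% = no change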); details: automated patch clamp current, at 10 µM; hits give high values
[12] = target: Short transient receptor potential channel 4 (Mus musculus) (UniProt Q9QUQ5); assay: mouse TRPC4 membrane potential modulation by TRPC6 hits, confirmation, selectivity assay for TRPC6 inhibitor project, cell-based, second specificity screen, HEK293 TRPC4/mu-opioid (AID 2776;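 active means compounds whose fluorescence signal differed from control wells by over 3 SD, either direction, in both duplicate plates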); details: HEK293 TRPC4/MOR, membrane potential dye fluorescence, at 10 µM, channel activated by saturating DAMGO dose; hits give high values
[13] = test system: transient receptor potential cation channel C4 (TRPC4), mouse; assay: mouse TRPC4 modulation by TRPC6 hits, confirmation, selectivity assay for TRPC6 inhibitor project, cell-based, HEK293 TRPC4/mu-opioid, membrane potential dye (AID 2777;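 active means rise or fall in signal beyond 3 SD of buffer-only wells in both replicate plates, either sign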;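 further: integrated kinetic ratio of fluorescence range over baseline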); details: membrane potential fluorescence, at 10 µM
[14] = nonspecific membrane potential effects, parental HEK293, confirmation, counter-screen for TRPC6 inhibitor project, cell-based, second counter screen (AID 2779;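 active means membrane potential signal moving either way by over 3 SD of the maximum-effect control, in both duplicate plates, meaning non-specific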); details: parental HEK293 membrane potential dye fluorescence; at 10 µM; maximal acetylcholine challenge after compound addition
[15] = membrane potential modulation in parental HEK293, confirmation, counter-screen for TRPC6 inhibitor project, cell-based (AID 2780;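 active means membrane potential signal shifting up or down by more than 3 SD of buffer-only wells, on both duplicate plates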;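 further: plate controls were buffer EC0 wells for no effect and acetylcholine ECmax wells for full effect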); details: parental HEK293 membrane potential dye fluorescence; at 10 µM
[16] = target: Short transient receptor potential channel 6 (Mus musculus) (UniProt Q61143); assay: mouse TRPC6 channel inhibitors, confirmation, HEK293 cells, membrane potential dye, duplicate (AID 488960;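 active means fluorescence ratio falls more than 5 SD below the full-stimulation control mean, in both duplicate runs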;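 on inhibition: integrated fluorescence ratio of peak minus minimum over baseline after agonist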); details: ACh-evoked depolarization, at 10 µM; hits give high values
[17] = target: Short transient receptor potential channel 6 (Mus musculus) (UniProt Q61143); assay: mouse TRPC6 channel activators, confirmation, HEK293 cells, membrane potential dye, duplicate (AID 488961;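 active means ratio signal rise beyond 5 SD above unstimulated control wells' mean, seen in both duplicate runs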); details: HEK293-TRPC6 membrane potential dye fluorescence, FDSS, at 10 µM; hits give high values
[18] = target: Potassium voltage-gated channel subfamily KQT member 1 (Homo sapiens) (UniProt P51787); assay: KCNQ1 potassium channel inhibitors, confirmation, cell-based, Tl flux, duplicate (AID 588353;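 active means primary screen active, with duplicate mean exceeding buffer control mean plus 3 SD of buffer wells, cut at about 28% in these data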;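 further: 0% = buffer control ratio and 100% = XE991 inhibitor control ratio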); details: KCNQ1 cell line, FluxOR thallium flux fluorescence; at 10 µM; hits give high values
[19] = thallium flux effects in parental CHO cells, counter-screen for KCNQ1 inhibitor project, cell-based, Tl flux (AID 588366;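 active means mean of duplicate thallium-flux fluorescence ratios in parental host cells more than 5 SD below the buffer control mean, cut at about 0.38 in these data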;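 further: ratio is peak minus minimum fluorescence divided by baseline fluorescence; actives read low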); details: parental CHO-K1, FluxOR thallium flux fluorescence ratio; at 10 µM; hits give low values; zero means no signal rise above baseline
[20] = target: Potassium voltage-gated channel subfamily KQT member 2 (Rattus norvegicus) (UniProt O88943); assay: KCNQ2 channel inhibition, selectivity assay for KCNQ1 inhibitor project, cell-based (AID 651746;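 active means mean percent inhibition of the KCNQ2 thallium signal more than 5 SD above the buffer-only control wells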;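 further: 0% = buffer control wells and 100% = XE-991 inhibitor control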); details: KCNQ2 cells, FluxOR thallium flux fluorescence, at 10 µM; hits give high values
[21] = target: Potassium voltage-gated channel subfamily E member 1 (Homo sapiens) + Potassium voltage-gated channel subfamily KQT member 1 (Homo sapiens) (UniProt P15382+P51787); assay: KCNQ1/KCNE1 channel inhibition, selectivity assay for KCNQ1 inhibitor project, CHO-K1 cells, thallium flux, FluxOR (AID 652147;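 active means mean percent inhibition of duplicate wells above the buffer-only control mean plus 3 SD of those controls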); details: FluxOR thallium flux fluorescence, at 10 µM
Potassium voltage-gated channel subfamily E member 1 (Homo sapiens) + Potassium voltage-gated channel subfamily KQT member 1 (Homo sapiens), sequence (P51787 whole entry, looked up): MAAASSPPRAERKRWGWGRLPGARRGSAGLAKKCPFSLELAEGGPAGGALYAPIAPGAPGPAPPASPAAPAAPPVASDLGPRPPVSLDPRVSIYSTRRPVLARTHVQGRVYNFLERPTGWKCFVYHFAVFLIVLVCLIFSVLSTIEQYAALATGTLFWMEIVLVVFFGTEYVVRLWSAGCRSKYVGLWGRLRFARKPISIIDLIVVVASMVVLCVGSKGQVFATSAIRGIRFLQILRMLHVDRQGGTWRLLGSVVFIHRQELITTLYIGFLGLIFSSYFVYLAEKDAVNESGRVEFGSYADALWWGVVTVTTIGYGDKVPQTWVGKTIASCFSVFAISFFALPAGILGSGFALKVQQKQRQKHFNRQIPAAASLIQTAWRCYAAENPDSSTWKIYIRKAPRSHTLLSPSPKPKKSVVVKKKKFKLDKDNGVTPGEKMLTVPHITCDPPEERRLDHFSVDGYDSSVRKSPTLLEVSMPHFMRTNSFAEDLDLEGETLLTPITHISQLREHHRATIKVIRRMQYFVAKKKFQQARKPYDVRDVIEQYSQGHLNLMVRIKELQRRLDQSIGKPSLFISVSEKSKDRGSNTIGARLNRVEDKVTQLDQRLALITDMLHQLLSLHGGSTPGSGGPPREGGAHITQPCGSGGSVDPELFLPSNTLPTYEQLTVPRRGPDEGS

Potassium voltage-gated channel subfamily KQT member 1 (Homo sapiens), sequence (P51787 whole entry, looked up): as above
Short transient receptor potential channel 6 (Mus musculus), sequence (Q61143 whole entry, looked up): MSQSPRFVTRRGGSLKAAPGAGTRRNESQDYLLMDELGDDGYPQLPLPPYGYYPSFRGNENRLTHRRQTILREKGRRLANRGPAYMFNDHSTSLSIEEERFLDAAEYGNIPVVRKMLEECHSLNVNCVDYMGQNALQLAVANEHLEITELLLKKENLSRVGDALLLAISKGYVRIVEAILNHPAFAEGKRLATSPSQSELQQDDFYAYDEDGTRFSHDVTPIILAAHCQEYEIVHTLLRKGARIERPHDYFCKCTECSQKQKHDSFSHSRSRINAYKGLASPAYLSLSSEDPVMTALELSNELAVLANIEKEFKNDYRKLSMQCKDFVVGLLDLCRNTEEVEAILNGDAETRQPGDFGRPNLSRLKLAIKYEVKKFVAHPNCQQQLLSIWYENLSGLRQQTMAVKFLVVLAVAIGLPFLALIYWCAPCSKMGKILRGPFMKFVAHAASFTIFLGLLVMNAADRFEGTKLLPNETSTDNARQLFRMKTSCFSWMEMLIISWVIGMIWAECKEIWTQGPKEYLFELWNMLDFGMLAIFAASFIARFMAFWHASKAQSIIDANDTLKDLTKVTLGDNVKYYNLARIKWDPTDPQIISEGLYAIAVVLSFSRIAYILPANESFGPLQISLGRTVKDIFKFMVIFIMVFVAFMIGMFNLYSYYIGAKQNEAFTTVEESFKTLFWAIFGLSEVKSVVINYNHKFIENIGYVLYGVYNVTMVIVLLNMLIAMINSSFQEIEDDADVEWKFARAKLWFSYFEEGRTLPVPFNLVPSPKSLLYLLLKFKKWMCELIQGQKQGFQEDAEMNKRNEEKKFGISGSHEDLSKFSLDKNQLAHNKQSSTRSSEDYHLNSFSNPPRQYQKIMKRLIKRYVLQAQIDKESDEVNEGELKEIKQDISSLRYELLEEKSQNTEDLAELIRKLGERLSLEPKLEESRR
Inward rectifier potassium channel 2 (Mus musculus), sequence (P35561 whole entry, looked up): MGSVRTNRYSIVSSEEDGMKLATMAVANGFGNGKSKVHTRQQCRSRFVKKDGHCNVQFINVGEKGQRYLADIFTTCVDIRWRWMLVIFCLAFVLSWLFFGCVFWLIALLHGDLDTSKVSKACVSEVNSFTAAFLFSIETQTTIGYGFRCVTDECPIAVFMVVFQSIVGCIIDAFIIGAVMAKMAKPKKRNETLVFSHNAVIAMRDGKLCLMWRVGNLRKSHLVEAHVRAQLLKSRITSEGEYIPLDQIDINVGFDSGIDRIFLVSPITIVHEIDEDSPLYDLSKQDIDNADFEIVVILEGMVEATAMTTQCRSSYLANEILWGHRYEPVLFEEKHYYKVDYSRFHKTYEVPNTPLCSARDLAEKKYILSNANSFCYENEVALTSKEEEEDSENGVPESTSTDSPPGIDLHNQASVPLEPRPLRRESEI
Short transient receptor potential channel 4 (Mus musculus), sequence (Q9QUQ5 whole entry, looked up): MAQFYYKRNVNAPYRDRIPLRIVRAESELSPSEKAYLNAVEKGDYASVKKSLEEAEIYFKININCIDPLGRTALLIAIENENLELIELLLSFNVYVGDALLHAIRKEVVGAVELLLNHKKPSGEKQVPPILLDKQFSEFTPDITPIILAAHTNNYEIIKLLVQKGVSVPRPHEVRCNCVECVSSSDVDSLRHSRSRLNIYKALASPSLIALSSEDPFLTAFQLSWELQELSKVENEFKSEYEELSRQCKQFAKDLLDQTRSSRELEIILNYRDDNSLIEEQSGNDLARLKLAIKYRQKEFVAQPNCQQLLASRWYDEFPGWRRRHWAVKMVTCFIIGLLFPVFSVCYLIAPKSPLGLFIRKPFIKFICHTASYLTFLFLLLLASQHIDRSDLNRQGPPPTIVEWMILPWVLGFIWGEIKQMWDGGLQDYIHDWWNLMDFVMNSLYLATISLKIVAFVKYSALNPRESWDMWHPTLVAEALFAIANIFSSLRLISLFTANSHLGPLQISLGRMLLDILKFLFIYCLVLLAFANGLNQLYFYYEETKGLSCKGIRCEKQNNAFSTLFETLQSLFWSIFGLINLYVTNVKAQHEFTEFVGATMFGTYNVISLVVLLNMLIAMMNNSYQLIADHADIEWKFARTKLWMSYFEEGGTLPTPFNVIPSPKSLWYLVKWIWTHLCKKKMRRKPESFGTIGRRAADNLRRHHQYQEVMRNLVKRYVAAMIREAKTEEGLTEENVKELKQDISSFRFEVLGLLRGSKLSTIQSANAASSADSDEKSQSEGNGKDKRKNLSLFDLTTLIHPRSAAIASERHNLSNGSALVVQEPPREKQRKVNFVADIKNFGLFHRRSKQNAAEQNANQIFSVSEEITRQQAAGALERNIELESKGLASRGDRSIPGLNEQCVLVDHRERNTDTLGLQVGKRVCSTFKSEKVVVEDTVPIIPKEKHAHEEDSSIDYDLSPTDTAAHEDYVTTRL

Cc1ccc(/C=N/NC(=O)c2cc3ccccc3cc2O)o1
outcome [1]: inactive
FluxOR signal as % of negative control (100 = no effect) [2]: 414% (active)
activity increase over 3SD of controls [3]: 42.5% (active)
activation over 3SD threshold [4]: -6.4%
potentiation, less the hit threshold [5]: 69% (active)
activity over 3SD threshold [6]: -20.1%
outcome [7]: inactive
activation [8]: 482% (active)
potentiation [9]: 140% (active)
potentiation [10]: 506% (active)
outcome [11]: inactive

CCC1(C)Cc2c(sc3nnn(CC(=O)Nc4ccc(Cl)cc4)c(=O)c23)CO1 (stereo not given)
outcome [1]: inactive
outcome [2]: inactive
activity increase over 3SD of controls [3]: -19.3%
activation over 3SD threshold [4]: 4.5% (active)
potentiation, less the hit threshold [5]: 2.2% (active)
activity over 3SD threshold [6]: -36.4%
outcome [7]: inactive

CCn1c2ccccc2c2cc(NC(=O)CNC)ccc21
Tl flux remaining, % of negative control (hits give low values) [1]: 44% (active)
outcome [2]: inactive
activity increase over 3SD of controls [3]: -6.1%
activation over 3SD threshold [4]: -12.2%
potentiation, less the hit threshold [5]: 1.9% (active)
activity over 3SD threshold [6]: -90%
outcome [7]: inactive
outcome [8]: inactive
outcome [9]: inactive
outcome [10]: inactive
outcome [11]: inactive

O=C(NC(Nc1nc2ccc([N+](=O)[O-])cc2s1)(C(F)(F)F)C(F)(F)F)c1ccccc1
outcome [1]: inactive
outcome [2]: inactive
inhibition [12]: 45% (active)
activity change, negative = inhibition [13]: 60.8% (active)
outcome [14]: inactive
membrane potential signal change [15]: 36.6% (active)
inhibition [16]: 93.7% (active)

Cc1ccc2nc(C)c3c(c2c1)N(c1ccccc1)CC3
Tl flux remaining, % of negative control (hits give low values) [1]: 27.5% (active)
outcome [2]: inactive
inhibition [12]: 32% (active)
outcome [13]: inactive
outcome [14]: inactive
membrane potential signal change [15]: -212% (active)
outcome [16]: inactive
outcome [17]: inactive
inhibition [18]: 46% (active)
fluorescence ratio (Tl flux) [19]: 0.419
inhibition [20]: 83.7% (active)
outcome [21]: inactive

CCC1(C)Cc2c(sc3[nH]c(=S)n(Cc4ccccc4)c(=O)c23)CO1 (stereo not given)
outcome [1]: inactive
FluxOR signal as % of negative control (100 = no effect) [2]: 527% (active)
activity increase over 3SD of controls [3]: -13%
activation over 3SD threshold [4]: -16.6%
potentiation, less the hit threshold [5]: 66% (active)
activity over 3SD threshold [6]: 10.5% (active)
outcome [7]: inactive
activation [8]: 294% (active)
potentiation [9]: 190% (active)
potentiation [10]: 388% (active)
current potentiation [11]: 15.1% (active)

Oc1c(Cl)cc(Cl)cc1/C=N/c1ncn[nH]1
outcome [1]: inactive
outcome [2]: inactive
activity increase over 3SD of controls [3]: -13.3%
activation over 3SD threshold [4]: -9.2%
potentiation, less the hit threshold [5]: 37.8% (active)
activity over 3SD threshold [6]: -28.1%
outcome [7]: inactive
activation [8]: 232% (active)
potentiation [9]: 41.5% (active)
potentiation [10]: 156% (active)
outcome [11]: inactive

CCCc1nc2sc3c(c2c(=O)n1NC(=O)CCCl)CCCC3
outcome [1]: inactive
outcome [2]: inactive
activity increase over 3SD of controls [3]: -7%
activation over 3SD threshold [4]: 28.9% (active)
potentiation, less the hit threshold [5]: 69.9% (active)
activity over 3SD threshold [6]: -17.7%
outcome [7]: inactive

CCOC(=O)c1c(NC(=S)NC)sc2c1CCCC2
outcome [1]: inactive
FluxOR signal as % of negative control (100 = no effect) [2]: 196% (active)
activity increase over 3SD of controls [3]: 6.2% (active)
activation over 3SD threshold [4]: -17.4%
potentiation, less the hit threshold [5]: 16.6% (active)
activity over 3SD threshold [6]: -37.6%
outcome [7]: inactive
activation [8]: 318% (active)
potentiation [9]: 73% (active)
potentiation [10]: 289% (active)
outcome [11]: inactive

CCn1cc(CN2CCC(C(=O)Nc3cccc(-c4cccc(Cl)c4)c3)CC2)cn1
Tl flux remaining, % of negative control (hits give low values) [1]: 55% (active)
outcome [2]: inactive
outcome [8]: inactive
outcome [9]: inactive
outcome [11]: inactive

COc1ccc(C(=O)Nc2ncc3c(n2)-c2ccccc2CC3)cc1
outcome [1]: inactive
outcome [2]: inactive
activity increase over 3SD of controls [3]: -7.8%
activation over 3SD threshold [4]: 8.3% (active)
potentiation, less the hit threshold [5]: -1%
activity over 3SD threshold [6]: -29.6%
outcome [7]: inactive

O=C(NNC1=C(C(=O)C(F)(F)F)CCC1)c1ccncc1
outcome [1]: inactive
outcome [2]: inactive
activity increase over 3SD of controls [3]: -5.7%
activation over 3SD threshold [4]: -11.4%
potentiation, less the hit threshold [5]: 1.3% (active)
activity over 3SD threshold [6]: -36.3%
outcome [7]: inactive

O=C(Nc1ccc(Oc2ccccc2)cc1)c1ccco1
outcome [1]: inactive
outcome [2]: inactive
activity increase over 3SD of controls [3]: -13.5%
activation over 3SD threshold [4]: 26% (active)
potentiation, less the hit threshold [5]: 37.7% (active)
activity over 3SD threshold [6]: -25.3%
current increase over 3SD of negative controls (%), hits give high values [7]: 9.43% (active)

CCOC(=O)c1sc(=S)n2c1[nH]c(=O)c1ccc(C(=O)OC)cc12
outcome [1]: inactive
FluxOR signal as % of negative control (100 = no effect) [2]: 174% (active)
activity increase over 3SD of controls [3]: -16.8%
activation over 3SD threshold [4]: 4.8% (active)
potentiation, less the hit threshold [5]: 26.7% (active)
activity over 3SD threshold [6]: -43.9%
outcome [7]: inactive
activation [8]: 383% (active)
potentiation [9]: 108% (active)
potentiation [10]: 351% (active)
outcome [11]: inactive

CS(=O)(=O)c1sc(C(=O)NC(=S)Nc2ccc(OC(F)(F)F)cc2)c2c1C=CCC2
outcome [1]: inactive
outcome [2]: inactive
activity increase over 3SD of controls [3]: -1.6%
activation over 3SD threshold [4]: 45.7% (active)
potentiation, less the hit threshold [5]: -3.3%
activity over 3SD threshold [6]: -36.7%
outcome [7]: inactive
outcome [8]: inactive
potentiation [9]: 92% (active)
potentiation [10]: 168% (active)
outcome [11]: inactive

CC(=O)NNC(=O)c1csc(Cc2c(Cl)sc3ccc(Cl)cc23)n1
activity increase over 3SD of controls [3]: 26.3% (active)
activation over 3SD threshold [4]: -5%
potentiation, less the hit threshold [5]: 12.3% (active)
activity over 3SD threshold [6]: -69.1%
current increase over 3SD of negative controls (%), hits give high values [7]: 1.62% (active)

Cc1ccc(-n2nc3c(c2NC(=O)CCC2CCCCC2)CS(=O)C3)cc1 (stereo not given)
outcome [1]: inactive
outcome [2]: inactive
activity increase over 3SD of controls [3]: 7.4% (active)
activation over 3SD threshold [4]: 30.1% (active)
potentiation, less the hit threshold [5]: 27.6% (active)
activity over 3SD threshold [6]: -35.2%
outcome [7]: inactive

CCCCNC(=O)Nc1c(C)cc(SC#N)cc1C
outcome [1]: inactive
outcome [2]: inactive
activity increase over 3SD of controls [3]: 5.5% (active)
activation over 3SD threshold [4]: 75.2% (active)
potentiation, less the hit threshold [5]: 19.5% (active)
activity over 3SD threshold [6]: -33.2%
outcome [7]: inactive
